Reference: PubChem BioAssay (NCI)
This is part of a sample that, as a whole, favours compounds with a hit. Of some 83,000 tested, about 20% had one in any assay.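 48-hour exposure, single concentration, 96-well plates; percent growth endpoint where 0 means no net growth. Active: below 10.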 A number with no mark means an inactive call. The source made the active and inactive calls.

tested on: CAKI-1 renal; experiment: NCI-60 one-dose screen, 48 h (100 = growth as untreated, 0 = no growth, -100 = all killed); details: 10 µM unless noted

Going from `CCC(C)CC(C)C(=O)c1c(O)ccn(O)c1=O` (stereo unspecified) to `CCOc1nc(-c2ccccc2)cc2c(O)c(C(=O)n3nc(C)cc3C)[nH]c(=O)c12`, the growth rises from 40.3% to 119%.

Compared with `COc1ccc2nc(NC(=O)c3cc(-c4ccc(F)cc4)n4nc(-c5ccccc5)cc4n3)sc2c1`, `COc1ccc2nc3cc(Cl)ccc3c(N3CCN(c4ccnc(Nc5ccc(F)cc5)n4)CC3)c2c1` is lower in growth: 77.5% for the first, 72% for the second.

First: COc1cccc2c1O/C(=C\c1c([N+](=O)[O-])ncn1C)C2=O
Second: Cc1ccc2c(c1)O/C(=C\c1ccc([N+](=O)[O-])o1)C2=O
The growth of the first is higher: 92.8% for the first, 36.8% for the second.

First: O=C(Nc1ccncc1)C(=O)c1cn(S(=O)(=O)c2cccc(F)c2)c2ccccc12
Second: O=C(Nc1ccc(Cl)cc1)c1cc2c(cc1O)[nH]c1ccccc12
The growth of the first is higher: 33.5% for the first, 10.2% for the second.

First: COc1ccc(-c2cn(-c3ccccc3)c(-c3ccccc3)n2)cc1OC
Second: CSc1nnc(C2=CC(=O)c3ccccc3C2=O)n1-c1ccccc1
The growth of the first is lower: 79.3% for the first, 88.5% for the second.

First: Clc1ccc2nc(Cl)c3ccccc3c2c1
Second: CN(C)c1ccc(/C=C(\C#N)c2nc3ccccc3c(=O)[nH]2)cc1
The growth of the first is lower: 76.7% for the first, 98% for the second.

Compared with `Nc1ccc(C2=NN(c3ccccc3)C(c3ccc(Cl)cc3)C2)cc1` (stereo unspecified), `COc1cc(C2CC(c3ccc(C)cc3)=NN2C(C)=O)ccc1Oc1ccnc2cc(Cl)ccc12` (stereo unspecified) is lower in growth: 80.9% for the first, 58.1% for the second.

Going from `CCN(CC)c1ccc(CN(CC(=O)c2ccc(Cl)c(Cl)c2)Cc2ccccc2)cc1` to `Nc1nc(SCc2ccccc2Cl)c(-c2ccccc2)c(SCc2ccccc2Cl)n1`, the growth falls from 92.3% to 79.6%.

Compared with `C/C(=C\CCc1ccsc1)CC/C=C(\C)CCCN1CCC(CO)CC1`, `C/C(=C\CCc1ccsc1)CC/C=C(\C)CCCN1CCN(CCO)CC1` is higher in growth: 45.3% for the first, 77.6% for the second.

First: O=C(Nc1cccc(C(F)(F)F)c1)Nc1ccc(OCc2nnc(-c3ccc(Cl)cc3)o2)c(F)c1
Second: O=C(Nc1ccc(OCc2nnc(-c3ccccc3)o2)c(F)c1)Nc1ccc(Cl)c(C(F)(F)F)c1
The growth of the first is higher: 80.1% for the first, 16.4% for the second.

First: COc1ccc(Nc2nccc(N3CCN(c4c5ccc(Cl)cc5nc5ccc(OC)cc45)CC3)n2)cc1
Second: Cc1cc(NCCCNc2ccnc3cc(Cl)ccc23)nc(N2CCN(C)CC2)n1
The growth of the first is higher: 71.5% for the first, 57% for the second.

Going from `c1cnc2n[nH]c(Nc3ncnc4c3sc3ncccc34)c2c1` to `COc1ccc(OC)c(NC(=O)c2cc3oc4ccccc4c3cc2O)c1`, the growth falls from 104% to 74.7%.

First: COc1cc(/C=C2\CCC/C(=C\c3ccc(OCC4CO4)c(OC)c3)C2=O)ccc1OCC1CO1 (stereo unspecified)
Second: O=C1/C(=C/c2ccc([N+](=O)[O-])o2)Oc2ccc(Br)cc21
The growth of the first is lower: 72.2% for the first, 74% for the second.

Compared with `O=[N+]([O-])c1cnc(Sc2ccncn2)c([N+](=O)[O-])c1`, `O=C(O)c1ccc(NC(=O)c2ccc(Nc3ccnc(C(F)(F)F)c3)cc2)cc1` is higher in growth: 64.9% for the first, 108% for the second.

First: Cc1cc2c(cc1C)Nc1sc(NC(=O)CN3CCN(C)CC3)nc1C(=O)N2
Second: CCOC(=O)c1c(NC(=O)C2CCCCC2C(=O)O)sc2c1CCCC2 (stereo unspecified)
The growth of the first is higher: 106% for the first, 92.7% for the second.

`O=C(/C(=N/O)S(=O)(=O)c1ccccc1)c1cccs1` showed a growth of 103%.

With `CCOc1cc(-c2ccc[nH]2)[nH]c1/C=C1\N=C(C)C(C(=O)OC)=C1C` the growth was -49.2% (active).
For `O=C1/C(=C/c2ccc([N+](=O)[O-])s2)Oc2ccc(Br)cc21`, the growth was -16.3% (active).
With `COc1cc(/C=C2\COc3ccc(O)c(O)c3C2=O)cc(OC)c1` the growth was 4.89% (active).
With `O=C1/C(=C/c2ccc([N+](=O)[O-])o2)Oc2ccc(Cl)cc21` the growth was 3.65% (active).
For `O=C(/C=C/c1cccnc1)NCCCCC1CCCN(C(=O)c2ccccc2)C1` (stereo unspecified), the growth was -15.7% (active).
`Cc1ccc(C=C2C(Cl)=C(Cl)C(Cl)=C2Cl)cc1` was tested, and the growth was -35.1% (active).
With `CCN1C(=O)c2ccc3c4c(ccc(c24)C1=O)C(=O)N(CCCNCc1ccccc1OC)C3=O` the growth was -11.4% (active).

tested on: A498 renal; experiment: as above; details: 10 µM unless noted

Going from `CCC(C)CC(C)C(=O)c1c(O)ccn(O)c1=O` (stereo unspecified) to `CCOc1nc(-c2ccccc2)cc2c(O)c(C(=O)n3nc(C)cc3C)[nH]c(=O)c12`, the growth falls from 115% to 101%.

Going from `COc1ccc2nc(NC(=O)c3cc(-c4ccc(F)cc4)n4nc(-c5ccccc5)cc4n3)sc2c1` to `COc1ccc2nc3cc(Cl)ccc3c(N3CCN(c4ccnc(Nc5ccc(F)cc5)n4)CC3)c2c1`, the growth falls from 83.4% to 51.1%.

Going from `COc1cccc2c1O/C(=C\c1c([N+](=O)[O-])ncn1C)C2=O` to `O=C1/C(=C/c2ccc([N+](=O)[O-])o2)Oc2ccc(Cl)cc21`, the growth rises from 100% to 108%.

First: O=C(Nc1ccncc1)C(=O)c1cn(S(=O)(=O)c2cccc(F)c2)c2ccccc12
Second: O=C(Nc1ccc(Cl)cc1)c1cc2c(cc1O)[nH]c1ccccc12
The growth of the first is higher: 60.2% for the first, 29.8% for the second.

Compared with `COc1ccc(-c2cn(-c3ccccc3)c(-c3ccccc3)n2)cc1OC`, `CSc1nnc(C2=CC(=O)c3ccccc3C2=O)n1-c1ccccc1` is lower in growth: 104% for the first, 99.4% for the second.

First: Clc1ccc2nc(Cl)c3ccccc3c2c1
Second: CN(C)c1ccc(/C=C(\C#N)c2nc3ccccc3c(=O)[nH]2)cc1
The growth of the first is lower: 19.7% for the first, 90.7% for the second.

First: Nc1ccc(C2=NN(c3ccccc3)C(c3ccc(Cl)cc3)C2)cc1 (stereo unspecified)
Second: COc1cc(C2CC(c3ccc(C)cc3)=NN2C(C)=O)ccc1Oc1ccnc2cc(Cl)ccc12 (stereo unspecified)
The growth of the first is higher: 74.7% for the first, 64.3% for the second.

First: CCN(CC)c1ccc(CN(CC(=O)c2ccc(Cl)c(Cl)c2)Cc2ccccc2)cc1
Second: Nc1nc(SCc2ccccc2Cl)c(-c2ccccc2)c(SCc2ccccc2Cl)n1
The growth of the first is higher: 92.1% for the first, 67.6% for the second.

First: C/C(=C\CCc1ccsc1)CC/C=C(\C)CCCN1CCC(CO)CC1
Second: C/C(=C\CCc1ccsc1)CC/C=C(\C)CCCN1CCN(CCO)CC1
The growth of the first is lower: 25.5% for the first, 39.2% for the second.

Going from `O=C(Nc1cccc(C(F)(F)F)c1)Nc1ccc(OCc2nnc(-c3ccc(Cl)cc3)o2)c(F)c1` to `O=C(Nc1ccc(OCc2nnc(-c3ccccc3)o2)c(F)c1)Nc1ccc(Cl)c(C(F)(F)F)c1`, the growth falls from 79% to 18%.

Compared with `COc1ccc(Nc2nccc(N3CCN(c4c5ccc(Cl)cc5nc5ccc(OC)cc45)CC3)n2)cc1`, `Cc1cc(NCCCNc2ccnc3cc(Cl)ccc23)nc(N2CCN(C)CC2)n1` is higher in growth: 62.9% for the first, 82.4% for the second.

Going from `c1cnc2n[nH]c(Nc3ncnc4c3sc3ncccc34)c2c1` to `COc1ccc(OC)c(NC(=O)c2cc3oc4ccccc4c3cc2O)c1`, the growth rises from 91.3% to 121%.

First: COc1cc(/C=C2\CCC/C(=C\c3ccc(OCC4CO4)c(OC)c3)C2=O)ccc1OCC1CO1 (stereo unspecified)
Second: COc1cc(/C=C2\COc3ccc(O)c(O)c3C2=O)cc(OC)c1
The growth of the first is lower: 63.9% for the first, 112% for the second.

Going from `O=[N+]([O-])c1cnc(Sc2ccncn2)c([N+](=O)[O-])c1` to `Cc1ccc2c(c1)O/C(=C\c1ccc([N+](=O)[O-])o1)C2=O`, the growth rises from 87% to 122%.

First: O=C(O)c1ccc(NC(=O)c2ccc(Nc3ccnc(C(F)(F)F)c3)cc2)cc1
Second: O=C(/C=C/c1cccnc1)NCCCCC1CCCN(C(=O)c2ccccc2)C1 (stereo unspecified)
The growth of the first is higher: 105% for the first, 101% for the second.

Going from `O=C1/C(=C/c2ccc([N+](=O)[O-])o2)Oc2ccc(Br)cc21` to `O=C(/C(=N/O)S(=O)(=O)c1ccccc1)c1cccs1`, the growth falls from 113% to 103%.

Compared with `Cc1cc2c(cc1C)Nc1sc(NC(=O)CN3CCN(C)CC3)nc1C(=O)N2`, `CCOC(=O)c1c(NC(=O)C2CCCCC2C(=O)O)sc2c1CCCC2` (stereo unspecified) is higher in growth: 102% for the first, 109% for the second.

For `CCOc1cc(-c2ccc[nH]2)[nH]c1/C=C1\N=C(C)C(C(=O)OC)=C1C`, the growth was -74% (active).
With `O=C1/C(=C/c2ccc([N+](=O)[O-])s2)Oc2ccc(Br)cc21` the growth was -32.8% (active).
`Cc1ccc(C=C2C(Cl)=C(Cl)C(Cl)=C2Cl)cc1` was tested, and the growth was -88.8% (active).
With `CCN1C(=O)c2ccc3c4c(ccc(c24)C1=O)C(=O)N(CCCNCc1ccccc1OC)C3=O` the growth was -80.7% (active).
